PubChem BioAssay (NCI)
About 79,000 compounds went through this panel and 15% of them were active in at least one assay; those are over-represented in the sample as a whole. Values without a mark were called inactive. Activity calls are given as the source filed them. Cut-off read from the data, not from the text of the source: active = growth inhibition above about 70%; inactive = the rest.

Columns and labels:
[1] = NCI Yeast Anticancer Drug Screen. Data for the rad50 strain (AID 155);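 note: 0% = growth of vehicle-only cultures of the same strain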; details: S. cerevisiae rad50 strain growth inhibition; at 50.0 µM; hits give high values
Procedure, shortened: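 Yeast carrying a defined DNA repair defect were exposed to test compounds, and growth was compared with vehicle-treated controls to give percent inhibition.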

[2] = NCI Yeast Anticancer Drug Screen. Data for the mec2-1 strain (AID 157); details: S. cerevisiae mec2-1 strain, at 50.0 µM, hits give high values
Procedure, shortened: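 Mutant yeast (mec2-1) grown with compound; growth inhibition relative to vehicle control reported.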

[3] = NCI Yeast Anticancer Drug Screen. Data for the sgs1 mgt1 strain (AID 161);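 note: 0% = growth of cultures given vehicle only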; details: S. cerevisiae sgs1 mgt1 strain, at 50.0 µM, hits give high values
Procedure, shortened: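 Yeast cells carrying a defined DNA-repair defect were exposed to test compounds. Growth inhibition was measured relative to vehicle-treated controls.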

[4] = NCI Yeast Anticancer Drug Screen. Data for the cln2 rad14 strain (AID 165);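 note: 0% = growth equal to vehicle treated cultures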; details: S. cerevisiae cln2 rad14 strain, at 50.0 µM, hits give high values
Procedure, shortened: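 Readout is yeast growth inhibition versus vehicle-treated controls, using a strain with cln2 and rad14 alterations exposed to compound.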

[5] = NCI Yeast Anticancer Drug Screen. Data for the bub3 strain (AID 167); details: S. cerevisiae bub3 mutant strain, at 50.0 µM, hits give high values
Procedure, shortened: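 Compounds were applied to a genetically altered yeast strain carrying a cell-cycle control defect. Growth inhibition was scored against vehicle-treated controls.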

[6] = NCI Yeast Anticancer Drug Screen. Data for the mlh1 rad18 strain (AID 175); details: S. cerevisiae mlh1 rad18 strain growth inhibition; at 50.0 µM; hits give high values
Procedure, shortened: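 Genetically defined yeast (DNA repair-deficient) exposed to compounds; growth inhibition determined relative to vehicle.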

Compound	growth inhibition [1]	growth inhibition [2]	growth inhibition [3]	growth inhibition [4]	growth inhibition [5]	growth inhibition [6]
COc1cc2c(cc1OC)C(=O)N(c1ccc(O)cc1)C2=O	-8.25%	-17.6%	-7.8%	20.8%	12.3%	3.9%
CCNC1=C(OC)C(=O)C(NCC)=C(OC)C1=O	-6.2%	7.25%	2.6%	-33.6%	5.3%	-5.8%
COc1ccc2oc(=O)c(CC=C(C)C)c(O)c2c1C	23.8%	13.9%	-1.65%	-10.9%	-25.2%	-51%
CCN(CC)CCOC(=O)Nc1cc(C)cc(C)c1	24.6%	-9.15%	27.5%	16.4%	31.9%	17.1%
CCN1OCC(C)(C(=O)OC)C1C (stereo not given)	-13.9%	-13.1%	-10.7%	-31%	9.9%	-21.1%
CCSc1ncnc2nc[nH]c12	9%	-8.8%	4.4%	-18.4%	-9.55%	8.4%
COc1ccc(N(C(=O)Nc2ccc(Cl)c(Cl)c2)c2ccccc2)cc1	-32.1%	-28.4%	-19.2%	-1.45%	14.3%	-10.4%
COC(=O)c1c(C(=O)Nc2ccccc2)c(-c2ccccc2)n(NC(N)=O)c1C	8.35%	3.25%	4.2%	-17.4%	-1.75%	17%
C=CCCCCCCCCC(=O)NCc1nc2ccccc2[nH]1	20.6%	21.6%	25.9%	1.15%	5.9%	69.1%
COC(=O)Cc1cc(=O)c2cc(C)ccc2[nH]1	0.9%	3.6%	-2.7%	-29.6%	-13.9%	-1.15%
O=C(OCC1CCCO1)c1ccc(Cl)cc1 (stereo not given)	13.7%	-4.4%	24.9%	34.1%	8%	7.2%
O=C(Nc1cc2[nH]c(=O)c3ccccc3c2cc1[N+](=O)[O-])C(F)(F)F	40%	-5.85%	10.8%	0.9%	-12.4%	0.25%
CCOC(=O)C(C)C1CCCc2c(C)ccc(C)c21 (stereo not given)	-8.25%	9.6%	1.25%	-1.8%	8.5%	2.7%
O=P(O)(O)OP(=O)(O)OCC1OC(n2cnc3c(=S)nc[nH]c32)C(O)C1O (stereo not given)	-2.65%	3.5%	-5%	-9.2%	3.55%	2.85%
O=C(c1ccccc1Br)C(F)(F)F	-2.6%	-19.5%	-18.4%	-17.5%	-43.9%	-3.8%
Nc1nc(Cl)cc(NCCCNc2cc(Cl)nc(N)n2)n1	-1.55%	6.55%	13.3%	1.15%	3.65%	4.35%
CCCN(CCC)c1ccc(C(=O)c2ccccc2)cc1	-12.4%	-3%	-1%	-33.8%	18.6%	-6%
CC(CNC(N)=O)(CNC(N)=O)c1ccccc1	-4.75%	-9.05%	-11.8%	-21.6%	-0.45%	-25.1%
Clc1ccc(CSc2cnnc(Cl)c2SCc2ccc(Cl)cc2)cc1	8.1%	-4.5%	8.2%	22.8%	-2.15%	3.05%
CCCNc1ncnc2[nH]ncc12	-44.1%	-25.9%	-39.9%	-23%	-42.2%	-32%
Nc1cc(Cl)cc2cc(Cl)cnc12	54.2%	54.8%	25.4%	29.1%	47.4%	39.5%
CC(=O)NC1C(OCc2ccccc2)OC(CO)C(O)C1OCC(=O)N1CCCC1C(=O)NC(CCC(=O)NCCCCCNc1c2ccccc2nc2cccc([N+](=O)[O-])c12)C(N)=O (stereo not given)	42.9%	57.6%	47.6%	78.2% (active)	0.55%	72.5% (active)
CN(C)C(CO)(CO)CO	15.3%	-7.5%	3%	-0.75%	3.3%	2.3%

Compound	growth inhibition [1]	growth inhibition [2]	growth inhibition [3]	growth inhibition [4]	growth inhibition [5]	growth inhibition [6]
CCC(C)(C#N)OC(C)=O (stereo not given)	-3.75%	-26.6%	-8.4%	-6.85%	4.6%	8.45%
O=S(=O)(Oc1cccc2ccccc12)c1ccc(Br)cc1	3.15%	-13.4%	10.2%	-9.75%	30.7%	-10.3%
NC1CCCCCC1	2.95%	-7.25%	0.8%	3.25%	8.45%	-2.4%
CCCCCCCCCCCCCCCCOc1cccc(/C(=N/NS(C)(=O)=O)N2CCCCC2)c1	-16.1%	-30.6%	-8.3%	1.75%	-16.8%	-5.5%
O=C(Cc1nc2ccc(Cl)cc2[nH]c1=O)c1ccncc1	-2.8%	-11.6%	-3.55%	8.1%	-24.1%	20.8%
CCCCC(O)(CC)CC	3.3%	-23.9%	-3.6%	5.5%	-16.4%	15.2%
CC1=CC(C)(C)NC(=S)N1C1CCCCC1	9.75%	-6.85%	6.3%	-5%	6.55%	14.6%
CCc1ccc[n+](CCc2c[nH]c3ccccc23)c1	-13%	-0.45%	-10%	1.35%	1.35%	-10.5%
Cc1cc2c(C)nn(Cc3ccc(Cl)cc3Cl)c2c(C#N)c1C	18.2%	-14.8%	24.9%	20.1%	5.8%	31.6%
CCCCC1(CO)NC(=O)NC1=O (stereo not given)	-4.5%	-13.9%	-8.7%	8.95%	2.75%	-1.4%
Cc1cc(C)nc(NS(=O)(=O)c2ccc(Nc3c4ccc(Cl)cc4nc4c(C(=O)NCCN(C)C)cccc34)cc2)n1	0%	13.8%	-5.05%	1.4%	30.8%	6.95%
COC(=O)C(C/C=C(\C)c1ccccc1)C(C)=O (stereo not given)	-13.1%	-23.7%	-25%	19.1%	-23.1%	-0.35%
O=C(O)Cc1ccc(N2N=C(c3ccccc3)CC2=O)cc1	5.3%	-5.05%	-13.6%	35%	22.4%	-9.3%
CC1=CC(C)(C)NC(=S)N1c1ccc(C)cc1S(=O)(=O)O	28.5%	-1.7%	-18%	-16.2%	7.95%	27.9%
N#Cc1c(Cl)cccc1N1CCSCC1	1.75%	-20.8%	15.3%	18.2%	-0.9%	0.1%
CCOC(=O)C(C)C(=O)OCC	51.2%	-17.9%	2.55%	-3.6%	2.3%	34.5%
CC(C)/C(Cl)=N/OC(=O)Nc1ccc(Br)cc1	34.6%	47.5%	90.5% (active)	24.1%	69.3%	81.8% (active)
NC(=O)COc1c(Br)cc(Br)cc1Br	-1.55%	6.65%	-12.1%	-3.75%	-21.4%	-25.4%
OCCCOc1ccc2ccccc2c1	21.4%	10.2%	28.4%	3.95%	-7.25%	9.85%
Cn1c(COC(=O)Nc2ccccc2)c(COC(=O)Nc2ccccc2)c2ccc3cc(Cl)c(Cl)cc3c21	72.9% (active)	78.8% (active)	76.3% (active)	81.2% (active)	84.3% (active)	-44%
CC1CC(C)c2ccccc21 (stereo not given)	42.3%	27.4%	17.8%	39.3%	0.3%	2.4%
CCC/C=C(/CC)COC(C)=O	3.15%	-19.1%	-6.6%	-7.25%	-5.35%	-3.85%
